Measured values from PubChem BioAssay AID1347047 (National Center for Advancing Translational Sciences (NCATS), 2019).
About 10 (0.7%) of roughly 1,400 compounds were called active. A call without a number means that no potency is given here. About 2% were inconclusive and are not listed. Calls follow the shape of the dose curve; as a rule, active = well fitted inhibition curve with a large enough effect; inconclusive = small, poorly fitted or top-dose-only effect; inactive = flat fitted curve, though single readings scatter. The full list was thinned out, with actives kept by preference.

Target: Luciferin 4-monooxygenase (Photinus pyralis) (UniProt P08659)
Sequence (P08659 whole entry, looked up): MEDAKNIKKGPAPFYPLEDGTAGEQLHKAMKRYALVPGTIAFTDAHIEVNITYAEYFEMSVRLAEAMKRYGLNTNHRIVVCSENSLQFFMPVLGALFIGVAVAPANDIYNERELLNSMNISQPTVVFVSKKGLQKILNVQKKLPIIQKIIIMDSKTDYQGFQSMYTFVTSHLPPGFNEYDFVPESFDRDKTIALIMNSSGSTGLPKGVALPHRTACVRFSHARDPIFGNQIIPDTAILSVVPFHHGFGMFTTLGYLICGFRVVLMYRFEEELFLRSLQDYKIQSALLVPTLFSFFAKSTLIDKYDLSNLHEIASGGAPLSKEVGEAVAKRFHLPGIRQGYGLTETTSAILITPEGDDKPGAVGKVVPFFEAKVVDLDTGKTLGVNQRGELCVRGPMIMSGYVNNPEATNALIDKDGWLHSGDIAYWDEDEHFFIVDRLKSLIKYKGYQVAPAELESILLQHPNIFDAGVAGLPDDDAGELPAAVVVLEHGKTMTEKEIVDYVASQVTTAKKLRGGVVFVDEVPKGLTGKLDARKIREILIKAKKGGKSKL
Test: Natriuretic polypeptide receptor (hNpr1) antagonism - Confirmation firefly luciferase (FLuc) inhibition counterscreen
Details: purified FLuc enzyme, luminescence, Km substrate; series mostly up to 57.6 µM
Excerpt: Firefly (Photinus pyralis) luciferase (FLuc) is one of the more frequently used transcriptional reporter genes, and it has also been developed as a cellular sensor for cyclic nucleotides. (Fan F & Wood KV, 2007; Fan F et al., 2008) However, a significant number of compounds that populate chemical libraries have been identified as FLuc ligands which can be mistaken for modulators of the intended targeted pathways, receptors or enzymes. (Auld, DS et al. 2008; Thorne, N et al. 2012) Therefore, the FLuc enzyme assay conducted at sensitive Km level substrate conditions is used to counter-screen for potential FLuc ligands. Auld DS, Thorne N, Nguyen DT & Inglese J A specific mechanism for nonspecific activation in reporter-gene assays. ACS Chem Biol. 2008, 3: 463-470. DOI: 10.1021/cb8000793 Fan F, Binkowski BF, Butler BL, Stecha PF, Lewis MK, Wood KV. Novel genetically encoded biosensors using firefly luciferase. ACS Chem Biol. 2008, 3: 346-351. DOI: 10.1021/cb8000414 Fan F and Wood KV. Bioluminescent assays for high-throughput screening. Assay Drug Dev Technol. 2007, 5: 127-136. […] Chemistry & Biology, 2012, 19: 1060-1072. DOI.org/10.1016/j.chembiol.2012.07.015
PROTOCOL TABLE (as described by Inglese J, Shamu CE and Guy RK. 2007) SEQUENCE No. (e.g., 1, 2, 3, etc.); PARAMETER (e.g., Cells, Incubation, Reagent, etc.); VALUE and DESCRIPTION. FLUC KM ENZYME COUNTERSCREEN (Thorne, N.T. et al. 2012) 1. Reagent. Add 3 uL of D-luciferin substrate buffer per well into Greiner 1536-well white/solid bottom high base, medium bind plates. 2. Compounds. Library compounds and PTC124 control added at 23nL per well, transferred by Pin Tool. 3. Incubation. Incubate plates at room temperature for […], protect from light. 4. Reagent. Add 1uL of P. pyralis luciferase (FLuc) per well of Greiner 1536-well plates. 5. Incubation. Incubate plates at room temperature for 10 min., protect from light. 6. Detector. FLuc luminescence measured using CCD-based camera (Viewlux). NOTES (numbers refer to Sequence numbers above) 1. Substrate buffer: 10 uM D-luciferin final concentration in 50 mM Tris-Acetate, pH 7.6, 10 mM Mg-Acetate, 10 uM ATP, 0.01% Tween-20, and 0.05% BSA buffer added at 3uL/well to 13 x Greiner 1536-well white/solid bottom high base, medium bind plates. 2. PTC124 stock solution prepared (10 mM in DMSO; Auld D.S. et al. 2010). Working dilution for dispense = 10 mM stock dilution (57.5 uM final concentration; 16-pt 1:3 titration in duplicate = final concentration range of 57.5 uM - 4 pM). 23nL of library compounds, PTC124 control or DMSO vehicle control transferred to the 13 substrate-containing Greiner white/solid bottom high base, medium bind plates in 11 interplate 1:3 titrations (see Yasgar, A. et al. 2008) with Pintool. 3. Substrate incubated for 30-50 min. at ambient temperature protected from light with metal lid. 4. Enzyme solution: 10 nM P. pyralis luciferase (FLuc) final concentration in 50 mM Tris-Acetate, pH 7.6 added at 1uL to 13 x Greiner 1536-well white/solid bottom high base, medium bind plates. 5. Substrate and enzyme incubated with test library compounds and controls for 10 min. at ambient temperature protected from light with metal lid. 6. Read final Luminescence on the ViewLux. [Exposure = 30 s.; Gain = High; Speed = Slow; and Binning = 2X.] REFERENCES: Auld DS, Lovell S, Thorne N, Lea WA, Maloney DJ, Shen M, Rai G, Battaile KP, Thomas CJ, Simeonov A, Hanzlik RP and Inglese J. Molecular basis for the high-affinity binding and stabilization of firefly luciferase by PTC124. […] Chemistry & Biology, 2012, 19: 1060-1072. doi.org/10.1016/j.chembiol.2012.07.015 Yasgar A, Shinn P, Jadhav A, Auld DS, Michael S, Zheng W, Austin CP, Inglese J and Simeonov A, Compound Management for Quantitative High-Throughput Screening. J. Assoc. Lab. Auto., 2008, 13: 79-89. doi: 10.1016/j.jala.2007.12.004
Potency is read from the fitted curve at half-maximal effect.

Structure (SMILES)	Potency
O=c1[nH]c(C2CCCN(Cc3ccccn3)C2)nn1-c1ccc(Cl)cc1 (stereo not drawn)	inactive
O=C(c1ccc(F)cc1Cl)N1CCC(n2cc(-c3nc(-c4ccccc4)no3)nn2)C1 (stereo not drawn)	inactive
O=C1NCN(Cc2ccc(Cl)cc2)C12CCN(Cc1ccccc1)CC2	inactive
Cc1ccc(C(=O)N2CCN(c3cc(-c4ccc(Cl)cc4)[nH]n3)CC2)c(C)c1	inactive
O=C(c1ccccn1)N1CC(Oc2ccc(-c3noc(C4CC4)n3)cc2)C1	inactive
COc1cccc(-c2noc(CC3CCN(C(=O)c4ccc(F)cc4)CC3)n2)c1	inactive
CC1(C(=O)NCc2ccc3c(c2)OCO3)CCc2cnc(NCc3ccccc3)nc21 (stereo not drawn)	inactive
Cc1ccc2nc(C3CCCN(Cc4ccc(C#N)cc4)C3)[nH]c(=O)c2c1 (stereo not drawn)	inactive
Cc1ccc2c(c1)nc1n2[C@@H](CNS(=O)(=O)c2ccccc2)COC1	inactive
COc1ccc(CC(=O)N2CCC(Cc3nc(-c4ccccc4)no3)CC2)cc1OC	inactive
O=C1c2cnc(-c3ccc(Cl)cc3)nc2OCCN1Cc1ccccc1	2.5 µM (active)
COc1ccc(C(CC(=O)N(C)Cc2cc(C3CC3)n[nH]2)c2ccccc2)cc1 (stereo not drawn)	inactive
COc1ccc(CN2C(=O)CO[C@H]3CN(Cc4ccc5c(c4)OCO5)C[C@H]32)cc1	inactive
CC(=O)N1CCC(NC[C@H]2O[C@H](Cc3cc(-c4cccc(O)c4)on3)CC[C@@H]2O)CC1	inactive
Cc1noc(C)c1-c1cnc2[nH]cc(CC(=O)N3CCOCC3)c2c1	inactive
CC1=NS(=O)(=O)N(C)C=C1C(=O)OCc1noc(-c2ccco2)n1	inactive
CN(C)CCNC(=O)C(C)(C)Oc1nn(Cc2cccc(Cl)c2)c2ccccc12	inactive
Cc1noc(C)c1-c1cc(-c2ccccc2Oc2ccccc2)cn2cncc12	inactive
CN1CCN(C(=O)C(C)(C)Oc2nn(Cc3cccc(Cl)c3)c3ccccc23)CC1	inactive
COc1ccc(-c2noc(CC3CCN(C(=O)Cc4ccccc4)CC3)n2)cc1	inactive
O=C(NCC1CC1)c1nc2c(o1)CCN(Cc1cccc(F)c1F)CC2	inactive
O=C(c1ccc2cc[nH]c2c1)N1CCC2(CC1)N=C(c1ccc(Cl)cc1)NO2	inactive
c1ccc(CO[C@@H]2CO[C@H]3[C@@H]2OC[C@@H]3n2nnnc2SCc2ccco2)cc1	inactive
Cc1c[nH]c(CN2CCCC(CCc3ccc(F)cc3F)C2)c(C)c1=O (stereo not drawn)	inactive
COc1cccc(C2Cn3nnc(-c4nc(-c5ccccc5)no4)c3CO2)c1 (stereo not drawn)	inactive

Structure (SMILES)	Potency
COc1ccc(-c2noc(CC3CCN(C(=O)CC4CCCCC4)CC3)n2)cc1	inactive
COc1ccc(-c2noc(CC3CCN(C(=O)Cc4ccc(OC)c(OC)c4)CC3)n2)cc1	inactive
O=C(NCc1nnc2cc(-c3nc(C4CC4)no3)ccn12)c1ccc(F)cc1Cl	inactive
Cc1cccc(CN2CCc3nc(C(=O)Nc4ccc(Cl)cc4)oc3CC2)c1	inactive
Cc1ccc(C)c(C(=O)N2CCC3(CC2)N=C(c2ccc(Cl)cc2)NO3)c1	inactive
O=[S+]1([O-])NCC2(CCCN(Cc3ccc(C(F)(F)F)cc3)C2)Oc2ncccc21 (stereo not drawn)	inactive
CC(C)c1noc(-c2cn(C3CCN(C(=O)c4ccc(N(C)C)cc4)C3)nn2)n1 (stereo not drawn)	inactive
COc1ccc(C(=O)N2CCC(n3cc(-c4nc(C(C)C)no4)nn3)CC2)cc1F	inactive
Cc1cccc(-c2cccc(CN)c2)c1	inactive
Cc1nc(-c2ccncc2)ncc1C(C)Nc1ncnc(C)c1C (stereo not drawn)	inactive
CC(C)c1nncn1C1CCN(S(=O)(=O)c2cccc(Br)c2)CC1	inactive
COc1cccc(CNC(=O)Cn2c(N(C)Cc3ccccc3)nc(C)cc2=O)c1OC	inactive
Cc1cccc(C(=O)N2CCC3(CC2)CC(N(Cc2ccc(F)cc2)C2CC2)CCO3)c1 (stereo not drawn)	inactive
O=C(c1ccccc1)N1CCC(C(=O)N2CCC(Cc3nc(-c4ccc(F)cc4)no3)CC2)CC1	inactive
Cc1cccc(C(=O)N2CCC(Oc3ccc(-c4noc(C(C)C)n4)cc3)C2)c1 (stereo not drawn)	inactive
Cc1cc(CNC(=O)c2ccc(-c3ccccc3Cl)o2)n(C)n1	inactive
COC(=O)C1=C(C)N=C2SC=C(CC(=O)NCCC(C)C)N2C1c1ccccc1Cl (stereo not drawn)	inactive
CCc1ccc(C(=O)N2CCN(c3cc(-c4ccc(F)cc4)[nH]n3)CC2)cc1	inactive
N#Cc1cccc(CN2CCC(C3=NC(O)c4cc(F)ccc4N3)CC2)c1 (stereo not drawn)	inactive
CC1(CCCCc2ccccc2)COc2ccc(C(=O)N3CC[S+](=O)([O-])CC3)cc2N1 (stereo not drawn)	inactive
COc1ccc(OCC2(C)COc3ccc(C(=O)Nc4cccnc4)cc3N2)cc1 (stereo not drawn)	inactive
Cc1nn2c(c1-c1ccccc1-c1ccccc1)N(CC1CC1)CCC2	inactive
O=C(N1CCN(c2cc(-c3ccc(Cl)cc3)[nH]n2)CC1)C1(c2ccccc2)CC1	inactive
COc1ccccc1Nc1cnc2ccc(N(C)Cc3cccnc3)nn12	inactive
COc1cccc(NC(=O)Cn2c(N(C)Cc3ccccc3)nc(C)cc2=O)c1	inactive

Structure (SMILES)	Potency
C1CCC(COCCc2noc(C3CNC3)n2)C1	inactive
O=C(c1ccc(F)cc1F)N1CCN(c2cc(-c3ccc(Cl)cc3)[nH]n2)CC1	inactive
Cc1ccc(OCc2nc(C3CCN(C(=O)CCc4nc5ccc(Cl)cc5[nH]4)CC3)no2)cc1	inactive
COc1ccc(CCNC(=O)c2noc(-c3ccc(C)cc3)n2)cc1OC	inactive
O=C(c1cc(F)ccc1Cl)N1CCN(c2cc(-c3ccc(F)cc3)[nH]n2)CC1	inactive
Cc1cc(N2CCCC(Cn3cc(Cc4ccccc4)nn3)C2)nc(N)n1 (stereo not drawn)	inactive
CCN(CCCNC(=O)c1nnn2cc(-c3ccccc3)[nH]c(=O)c12)c1ccccc1	inactive
Fc1ccc(CNC[C@H]2Cn3c(-c4ccc5c(c4)OCCO5)cnc3CO2)cc1	inactive
COc1ccc(S(=O)(=O)N2CCc3c(C(=O)NCCc4ccccn4)cccc32)cc1	inactive
COC(=O)c1cccc(NC(=O)CCNc2c(C)nc3cnccn23)c1	inactive
Cc1nn2c(c1-c1ccnn1C(C)C)N(CC1CCOCC1)CCC2	inactive
CN(Cc1csc(-c2ccccc2)n1)c1cc(C2CC(O)C2)nc(N)n1 (stereo not drawn)	inactive
COc1ccc(-c2noc(CC3CCN(C(=O)Cc4ccc(C)cc4)CC3)n2)cc1	inactive
COc1ccc(C2Cn3nnc(C(=O)N4CCN(C(=O)c5ccc(C)cc5C)CC4)c3CO2)cc1 (stereo not drawn)	inactive
O=C(c1cccc(F)c1)N1CCOC[C@H](Oc2ccc(C(F)(F)F)cc2)C1	inactive
O=C(c1ccccc1)N1CCNc2cnc(Nc3cccc(C(F)(F)F)c3)nc2C1	inactive
O=C(CCC1CCN(C(=O)c2ccccc2F)CC1)Nc1cccc(Cl)c1	inactive
CC1=NS(=O)(=O)N(C)C=C1C(=O)OCc1nc(-c2ccc(C)cc2)no1	inactive
CC(C)c1cc(C(=O)N2CCC(n3cc(-c4ccccn4)nn3)CC2)n(C)n1	inactive
COc1ccc(C2Cn3nnc(C(=O)N4CCN(C(=O)c5cccc(Cl)c5)CC4)c3CO2)cc1 (stereo not drawn)	inactive
O=C1Nc2ccccc2CN(Cc2ccccc2)C12CCNCC2	inactive
COc1cccc(C2C(C(=O)Nc3ccccc3)=C(C)N=C3SC=C(CC(=O)NCC(C)C)N32)c1 (stereo not drawn)	inactive
OC1(Cc2cc(-c3ccccc3)no2)CCN(c2ncncn2)CC1	inactive
